This passage reports plasma membrane CFTR intensity and total CFTR intensity results from PubChem BioAssay AID1224864 (Chung Lab, Department of Pediatrics, Emory University, 2016).

Out of some 2,000 compounds screened, about 20 (1%) were called active. How the calls were made is not given here. The full list was thinned out, with actives kept by preference.

Cystic fibrosis transmembrane conductance regulator (Homo sapiens), sequence (P13569 whole entry, looked up, stated change not applied): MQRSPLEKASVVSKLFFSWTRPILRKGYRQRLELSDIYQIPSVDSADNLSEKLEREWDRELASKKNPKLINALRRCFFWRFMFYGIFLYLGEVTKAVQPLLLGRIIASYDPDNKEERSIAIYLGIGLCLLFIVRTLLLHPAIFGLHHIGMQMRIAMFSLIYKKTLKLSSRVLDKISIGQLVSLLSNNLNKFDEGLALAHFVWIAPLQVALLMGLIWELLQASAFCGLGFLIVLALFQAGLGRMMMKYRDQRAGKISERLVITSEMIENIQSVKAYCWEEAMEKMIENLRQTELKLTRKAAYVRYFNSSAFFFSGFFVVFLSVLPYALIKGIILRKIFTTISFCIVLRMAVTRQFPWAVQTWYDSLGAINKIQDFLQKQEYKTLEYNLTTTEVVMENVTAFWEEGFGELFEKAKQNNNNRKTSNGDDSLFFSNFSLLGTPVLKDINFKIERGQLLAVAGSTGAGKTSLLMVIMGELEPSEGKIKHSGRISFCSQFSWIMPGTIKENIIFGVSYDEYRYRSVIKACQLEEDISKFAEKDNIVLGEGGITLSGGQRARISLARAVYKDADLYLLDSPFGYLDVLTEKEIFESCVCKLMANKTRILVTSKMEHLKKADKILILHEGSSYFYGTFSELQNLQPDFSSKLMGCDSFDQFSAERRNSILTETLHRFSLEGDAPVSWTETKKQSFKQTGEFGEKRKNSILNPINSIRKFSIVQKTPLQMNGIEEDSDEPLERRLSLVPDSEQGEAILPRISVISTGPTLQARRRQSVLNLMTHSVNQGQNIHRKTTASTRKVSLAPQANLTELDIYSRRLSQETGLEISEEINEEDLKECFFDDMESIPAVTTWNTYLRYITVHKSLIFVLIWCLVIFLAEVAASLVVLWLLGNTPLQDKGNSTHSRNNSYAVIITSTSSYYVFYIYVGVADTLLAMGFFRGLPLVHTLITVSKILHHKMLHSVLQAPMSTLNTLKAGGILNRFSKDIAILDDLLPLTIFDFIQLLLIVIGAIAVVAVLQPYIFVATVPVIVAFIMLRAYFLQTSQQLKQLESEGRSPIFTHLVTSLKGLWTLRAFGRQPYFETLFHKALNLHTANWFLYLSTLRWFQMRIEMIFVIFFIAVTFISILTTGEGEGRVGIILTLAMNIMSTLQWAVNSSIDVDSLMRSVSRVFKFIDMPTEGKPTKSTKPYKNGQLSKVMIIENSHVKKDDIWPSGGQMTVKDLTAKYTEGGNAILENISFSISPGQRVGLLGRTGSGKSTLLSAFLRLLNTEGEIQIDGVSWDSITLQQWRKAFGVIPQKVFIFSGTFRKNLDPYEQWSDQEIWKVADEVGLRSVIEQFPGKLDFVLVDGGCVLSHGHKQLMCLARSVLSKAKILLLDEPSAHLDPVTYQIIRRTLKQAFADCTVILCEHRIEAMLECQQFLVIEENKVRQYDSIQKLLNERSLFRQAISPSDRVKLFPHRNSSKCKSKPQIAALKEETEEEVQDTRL

The assay has as its target Cystic fibrosis transmembrane conductance regulator (Homo sapiens) (UniProt P13569). Briefly: correctors of F508del-CFTR surface localization, primary screen, imaging, HeLa, high-content microscopy, immunofluorescence (AID 1224864).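 Further: HeLa cells stably expressing F508del-CFTR stained with 3G11 antibody against NBD1.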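 On plasma membrane CFTR intensity: mean immunofluorescence in a thin cell-margin band taken as plasma membrane.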 Particulars: PM immunofluorescence imaging, 24 h, at 10 µM, stronger effect = higher value; total CFTR intensity: measured here: total cellular F508del-CFTR signal unless noted.
Regarding `CC(C)C(=O)Nc1ccc(S(=O)(=O)N2CC3CC(C2)c2cccc(=O)n2C3)cc1` (stereo not given), the plasma membrane CFTR intensity was 92% (inactive) and the total CFTR intensity came out at 96%.

`CC(C)[C@@]1(NC(=O)[C@@H]2C[C@@H]3c4cccc5[nH]cc(c45)C[C@H]3N(C)C2)O[C@@]2(O)[C@@H]3CCCN3C(=O)[C@H](Cc3ccccc3)N2C1=O`: the plasma membrane CFTR intensity was 50% (inactive) and the total CFTR intensity is 49%.

On to `COP(=O)(OC)C(O)C(Cl)(Cl)Cl` (stereo not given), for which the plasma membrane CFTR intensity was 96% (inactive) and the total CFTR intensity came out at 100%.

For `CC[C@@H](CO)NC(=O)[C@@H]1C=C2c3cccc4c3c(cn4C)C[C@H]2N(C)C1`, the plasma membrane CFTR intensity is 78% (inactive) and the total CFTR intensity turned out to be 76%.

On to `CC(C)C[C@H]1C(=O)N2CCCC2[C@]2(O)O[C@](NC(=O)[C@@H]3C=C4c5cccc6[nH]cc(c56)CC4N(C)C3)(C(C)C)C(=O)N12` (stereo not given in full), for which the plasma membrane CFTR intensity is 123% [relative to vehicle wells set at 100] (active) and the total CFTR intensity was 142% [measured here: total cellular F508del-CFTR signal, relative to vehicle wells set at 100].

On to `CC(C)[C@H]1C(=O)N2CCC[C@H]2[C@]2(O)O[C@](NC(=O)[C@@H]3C=C4c5cccc6[nH]cc(c56)C[C@H]4N(C)C3)(C(C)C)C(=O)N12`, for which the plasma membrane CFTR intensity is 106% [relative to vehicle wells set at 100] (active) and the total CFTR intensity is 139% [measured here: total cellular F508del-CFTR signal, relative to vehicle wells set at 100].

`Clc1ccc(C2NCCc3nc[nH]c32)cc1` (stereo not given): the plasma membrane CFTR intensity is 79% [relative to vehicle wells set at 100] (inactive) and the total CFTR intensity was 78% [measured here: total cellular F508del-CFTR signal, relative to vehicle wells set at 100].

For `CN1CCN(CCCN2c3ccccc3Sc3ccc(Cl)cc32)CC1`, the plasma membrane CFTR intensity is 57% (inactive) and the total CFTR intensity came out at 48%.

In the case of `C[C@@]1(CO)[C@H](O)CC[C@@]2(C)[C@H]1CC[C@H]1C[C@@H]3C[C@@]12CC[C@]3(O)CO`, the plasma membrane CFTR intensity is 75% (inactive) and the total CFTR intensity turned out to be 83%.

For the compound `CC12CC[C@H]3[C@@H](CCC4(O)C[C@H](O)CCC34/C=N/NC(=O)Cc3ccccc3)C1(O)CCC2C1=CC(=O)OC1` (stereo not given in full), the plasma membrane CFTR intensity is 87% [relative to vehicle wells set at 100] (inactive) and the total CFTR intensity was 88% [measured here: total cellular F508del-CFTR signal, relative to vehicle wells set at 100].
